Experimental data: PubChem BioAssay (Tox21)
Results filed as inconclusive are left out. Calls of active or inactive are those of the source. Calls come from the whole dose curve; as a rule, active = well fitted cell-killing curve with a large enough effect in the repeat runs; inconclusive = weak or mixed curves, or effect the other way; inactive = flat fitted curve, though single readings scatter.

Assay: qHTS assay to identify small molecule agonists of the estrogen receptor beta (ER-beta) signaling pathway - cell viability counter screen (AID 1259380); note: nearly all actives have a fitted effect of over 30% in size
Conditions: ER-beta-bla HEK293T viability, CellTiter-Glo luminescence, 16 h; series mostly up to 92.4 µM; activity change, negative = cytotoxicity: at the top concentration
In short: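 ER-beta-UAS-bla HEK293T cells in medium with 2% charcoal-stripped FBS, pre-incubated 6 hr, then treated 16 hr at 37C. Cytotoxicity read in the same wells by CellTiter-Glo luminescence after 30 min at room temperature.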
% is set by controls: 0 for no effect and ±100 for the full control effect.

| Structure (SMILES) | activity change, negative = cytotoxicity |
| --- | --- |
| FC(F)(F)c1ccc(Cl)cc1Cl | 3.43% (inactive) |
| C[C@H](CCC(=O)O)[C@H]1CC[C@H]2[C@@H]3[C@H](O)C[C@@H]4C[C@H](O)CC[C@]4(C)[C@H]3C[C@H](O)[C@]12C | 0.782% [at 42.5 µM] (inactive) |
| CCCCCCCC[Si](OCC)(OCC)OCC | 1.47% (inactive) |
| Cc1ncc([N+](=O)[O-])n1CC(O)CCl (stereo not given) | 1.5% [at 42.5 µM] (inactive) |
| CO[Si](CCCCl)(OC)OC | 5.75% (inactive) |
